In PubChem BioAssay AID1159580 (chemical genetic matrix, 2015):
Out of some 5,500 compounds screened, about 2,000 (36%) were called active. About 18% were inconclusive and are not listed. Cut-off read from the data, not from the text of the source: active = normalized growth mostly below about 0.91 (no sharp cut-off); inconclusive = no clear call, values can overlap the other calls; inactive = mostly above about 0.92. Some of the results follow.

Assay: chemical genetic growth profiling, strain panel (AID 1159580);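 note: tested at 20 µM; growth read once vehicle control cultures reached saturation at 30 °C; 1 = growth at the plate median or of vehicle wells; lower values mean less growth of the strain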
Settings: growth OD

Measured: normalized growth

CC(C)CCCC(C)C1CCC2C3CC[C@H]4CCCC[C@]4(C)C3CC[C@]12C (some centres not stated)
inactive: S. cerevisiae deletion strains, locus YJR075W, strain HOC1, active compounds read low 0.965 | S. cerevisiae deletion strains, locus YKL009W, strain mrt4, active compounds read low 1.01 | S. cerevisiae deletion strains, locus YKL068W, active compounds read low 0.993 | S. cerevisiae deletion strains, locus YKL085W, strain MDH1 (second series), active compounds read low 1.02 | S. cerevisiae deletion strains, locus YKL085W, strain MDH1, active compounds read low 1.02 | S. cerevisiae deletion strains, locus YKL160W, strain elf1, active compounds read low 0.998 | S. cerevisiae deletion strains, locus YKL190W, strain CNB1, active compounds read low 0.98 | S. cerevisiae deletion strains, locus YKR001C, strain vps1, active compounds read low 0.996 | S. cerevisiae deletion strains, locus YKR026C, strain gcn3, active compounds read low 0.998 | S. cerevisiae deletion strains, locus YKR091W, strain srl3, active compounds read low 1.02 | S. cerevisiae deletion strains, locus YLL001W, strain dnm1, active compounds read low 1.02 | S. cerevisiae deletion strains, locus YLL026W, active compounds read low 1.02 | S. cerevisiae deletion strains, locus YLL041C, strain sdh2, active compounds read low 1.01 | S. cerevisiae deletion strains, locus YLR027C, strain aat2, active compounds read low 1.01 | S. cerevisiae deletion strains, locus YLR039C, strain RIC1, active compounds read low 0.951 | S. cerevisiae deletion strains, locus YLR058C, strain SHM2, active compounds read low 0.967 | S. cerevisiae deletion strains, locus YLR102C, strain apc9, active compounds read low 0.977 | S. cerevisiae deletion strains, locus YLR113W, strain HOG1, active compounds read low 1.03 | S. cerevisiae deletion strains, locus YLR221C, strain rsa3, active compounds read low 1.02 | S. cerevisiae deletion strains, locus YLR258W, strain gsy2, active compounds read low 1.02 | S. cerevisiae deletion strains, locus YLR262C, strain YPT6 (second series), active compounds read low 1.02 | S. cerevisiae deletion strains, locus YLR262C, strain YPT6, active compounds read low 0.945 | S. cerevisiae deletion strains, locus YLR268W, strain sec22, active compounds read low 0.966 | S. cerevisiae deletion strains, locus YLR320W, strain mms22, active compounds read low 1.02 | S. cerevisiae deletion strains, locus YLR330W, strain CHS5, active compounds read low 0.999 | S. cerevisiae deletion strains, locus YLR342W, strain FKS1 (second series), active compounds read low 1.04 | S. cerevisiae deletion strains, locus YLR342W, strain FKS1, active compounds read low 1.02 | S. cerevisiae deletion strains, locus YLR357W, strain rsc2, active compounds read low 1.04 | S. cerevisiae deletion strains, locus YLR370C, strain arc18, active compounds read low 1.02 | S. cerevisiae deletion strains, locus YLR371W, strain rom2, active compounds read low 0.998 | S. cerevisiae deletion strains, locus YLR384C, strain iki3, active compounds read low 1.02 | S. cerevisiae deletion strains, locus YLR418C, strain cdc73, active compounds read low 0.952 | S. cerevisiae deletion strains, locus YML016C, strain PPZ1, active compounds read low 0.986 | S. cerevisiae deletion strains, locus YML032C, strain rad52, active compounds read low 1 | S. cerevisiae deletion strains, locus YML120C, strain ndi1, active compounds read low 1.02 | S. cerevisiae deletion strains, locus YML124C, strain tub3, active compounds read low 1 | S. cerevisiae deletion strains, locus YMR058W, strain fet3, active compounds read low 1.01 | S. cerevisiae deletion strains, locus YMR078C, strain ctf18, active compounds read low 0.99 | S. cerevisiae deletion strains, locus YMR125W, strain sto1, active compounds read low 1.03 | S. cerevisiae deletion strains, locus YMR129W, active compounds read low 1.02 | S. cerevisiae deletion strains, locus YMR205C, strain PFK2, active compounds read low 1.04 | S. cerevisiae deletion strains, locus YMR223W, strain ubp8, active compounds read low 1 | S. cerevisiae deletion strains, locus YMR231W, strain pep5, active compounds read low 1.02 | S. cerevisiae deletion strains, locus YMR263W, strain SAP30, active compounds read low 0.949 | S. cerevisiae deletion strains, locus YMR307W, strain GAS1, active compounds read low 1.07 | S. cerevisiae deletion strains, locus YNL067W, strain RPL9B, active compounds read low 0.953 | S. cerevisiae deletion strains, locus YNL071W, strain lat1, active compounds read low 1.01 | S. cerevisiae deletion strains, locus YNL128W, strain TEP1, active compounds read low 0.941 | S. cerevisiae deletion strains, locus YNL153C, strain GIM3, active compounds read low 0.962 | S. cerevisiae deletion strains, locus YNL183C, strain NPR1, active compounds read low 0.922 | S. cerevisiae deletion strains, locus YNL209W, strain ssb2, active compounds read low 1.02 | S. cerevisiae deletion strains, locus YNL233W, strain BNI4, active compounds read low 0.983 | S. cerevisiae deletion strains, locus YNL248C, strain rpa49, active compounds read low 0.992 | S. cerevisiae deletion strains, locus YNL250W, strain rad50, active compounds read low 0.986 | S. cerevisiae deletion strains, locus YNL271C, strain bni1, active compounds read low 0.993 | S. cerevisiae deletion strains, locus YNL298W, strain CLA4, active compounds read low 0.998 | S. cerevisiae deletion strains, locus YNL307C, strain MCK1, active compounds read low 1.01 | S. cerevisiae deletion strains, locus YNL322C, strain KRE1 (second series), active compounds read low 1.02 | S. cerevisiae deletion strains, locus YNL322C, strain KRE1, active compounds read low 0.971 | S. cerevisiae deletion strains, locus YNR049C, strain mso1, active compounds read low 1.02 | S. cerevisiae deletion strains, locus YNR052C, strain pop2, active compounds read low 0.996 | S. cerevisiae deletion strains, locus YOL006C, strain TOP1, active compounds read low 0.935 | S. cerevisiae deletion strains, locus YOL012C, strain htz1 1.86 | S. cerevisiae deletion strains, locus YOL147C, strain pex11, active compounds read low 0.992 | S. cerevisiae deletion strains, locus YOR001W, strain rrp6, active compounds read low 0.993 | S. cerevisiae deletion strains, locus YOR061W, strain CKA2, active compounds read low 0.964 | S. cerevisiae deletion strains, locus YOR069W, strain VPS5, active compounds read low 1.01 | S. cerevisiae deletion strains, locus YOR070C, strain gyp1, active compounds read low 1.02 | S. cerevisiae deletion strains, locus YOR080W, strain dia2, active compounds read low 1.02 | S. cerevisiae deletion strains, locus YOR083W, strain WHI5, active compounds read low 0.991 | S. cerevisiae deletion strains, locus YOR106W, strain vam3, active compounds read low 1.01 | S. cerevisiae deletion strains, locus YOR136W, strain idh2, active compounds read low 1 | S. cerevisiae deletion strains, locus YOR144C, strain elg1, active compounds read low 0.981 | S. cerevisiae deletion strains, locus YOR184W, strain ser1, active compounds read low 1.01 | S. cerevisiae deletion strains, locus YOR231W, strain MKK1, active compounds read low 0.992 | S. cerevisiae deletion strains, locus YOR265W, strain rbl2, active compounds read low 1.02 | S. cerevisiae deletion strains, locus YOR270C, strain vph1, active compounds read low 1.03 | S. cerevisiae deletion strains, locus YOR290C, strain snf2, active compounds read low 0.984 | S. cerevisiae deletion strains, locus YOR316C, strain cot1, active compounds read low 0.981 | S. cerevisiae deletion strains, locus YPL051W, strain arl3, active compounds read low 0.997 | S. cerevisiae deletion strains, locus YPL055C, strain LGE1, active compounds read low 0.934 | S. cerevisiae deletion strains, locus YPL078C, strain atp4, active compounds read low 0.996 | S. cerevisiae deletion strains, locus YPL106C, strain sse1, active compounds read low 1.05 | S. cerevisiae deletion strains, locus YPL240C, strain hsp82, active compounds read low 1 | S. cerevisiae deletion strains, locus YPL241C, strain CIN2, active compounds read low 0.993 | S. cerevisiae deletion strains, locus YPL256C, strain CLN2, active compounds read low 0.978 | S. cerevisiae deletion strains, locus YPR119W, strain clb2, active compounds read low 0.999 | S. cerevisiae deletion strains, locus YPR141C, strain kar3, active compounds read low 0.966 | S. cerevisiae deletion strains, locus YPR163C, strain tif3, active compounds read low 1 | S. cerevisiae deletion strains, locus YPR167C, strain met16, active compounds read low 0.982 | S. cerevisiae deletion strains, strain wtn01, active compounds read low 0.982 | S. cerevisiae strains, strain wild type, active compounds read low 0.984
